Reference: PubChem BioAssay (EPA / NIEHS)
Calls of active or inactive are those of the source. The calls were made as follows: active = hit-call score of the fitted dose curve at least 0.9, where 1 is the maximum; inactive = score below 0.9.

Assays:
[1] = read-out: Urokinase-type plasminogen activator receptor (uPAR), PLAUR (gene 5329); assay: BSK_4H_uPAR: BioMAP Diversity Plus: 4H Assay for Urokinase-type plasminogen activator receptor (uPAR) Biomarker Activity (AID 2283030); details: primary human endothelial cells (HUVEC); actives raise or lower the signal
Outline: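 HUVEC, 24 h post-dose; uPAR by ELISA; bidirectional fit vs DMSO baseline.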

[2] = read-out: Vascular endothelial growth factor receptor 2 (Homo sapiens) (UniProt P35968); assay: BSK_4H_VEGFRII: BioMAP Diversity Plus: 4H Assay for Vascular endothelial growth factor receptor 2 (VEGFR2) Biomarker Activity (AID 2283031); details: primary human endothelial cells (HUVEC); actives raise or lower the signal
Outline: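 HUVEC (human primary), 4H system; 24 h post-dose; VEGFRII by ELISA; bidirectional curve fit vs DMSO baseline; gain or loss of signal scored.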

[3] = read-out: Human Leukocyte Antigen - DR isotype (HLADR), HLA-DRA (gene 3122); assay: BSK_BE3C_HLADR: BioMAP Diversity Plus: BE3C Assay for Human Leukocyte Antigen - DR isotype (HLADR) Biomarker Activity (AID 2283032); details: primary human bronchial epithelial cells; actives raise or lower the signal
Outline: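 Signal came from an ELISA for HLA-DR in human bronchial epithelial primary cells harvested 24 h after treatment; gain- and loss-of-signal fitting used DMSO controls as reference.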

[4] = read-out: Vascular cell adhesion molecule 1 (VCAM1), VCAM1 (gene 7412); assay: BSK_4H_VCAM1: BioMAP Diversity Plus: 4H Assay for Vascular cell adhesion molecule 1 (VCAM1) Biomarker Activity (AID 2283033); details: primary human endothelial cells (HUVEC); actives raise or lower the signal;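 as to outcome: cell-surface VCAM-1 protein measured by ELISA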
Outline: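 Endpoint derived from bidirectional fitting against DMSO controls of VCAM-1 ELISA signal in umbilical vein endothelial cells sampled at 24 h following treatment.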

[5] = read-out: Interferon-gamma inducible Protein 10 (IP10), CXCL10 (gene 3627); assay: BSK_BE3C_IP10: BioMAP Diversity Plus: BE3C Assay for Interferon-gamma inducible Protein 10 (IP10) Biomarker Activity (AID 2283034); details: primary human bronchial epithelial cells; actives raise or lower the signal
Outline: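 Using primary human bronchial epithelial cultures, the assay captures IP-10 by ELISA one day (24 h) after exposure. Parallel SRB staining of total protein flags overt cytotoxicity. Fits run bidirectionally relative to DMSO.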

[6] = read-out: Monokine induced gamma interferon (MIG), CXCL9 (gene 4283); assay: BSK_BE3C_MIG: BioMAP Diversity Plus: BE3C Assay for Monokine induced gamma interferon (MIG) Biomarker Activity (AID 2283035); details: primary human bronchial epithelial cells; actives raise or lower the signal;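 as to outcome: MIG protein measured by ELISA in BE3C cultures after 24 h of dosing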
Outline: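 MIG level was determined by ELISA after 24 h chemical treatment of primary human bronchial epithelial cells. Values were fitted bidirectionally with DMSO as the negative control and activity baseline.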

[7] = read-out: Transforming growth factor beta 1 (TGFb1), TGFB1 (gene 7040); assay: BSK_BE3C_TGFb1: BioMAP Diversity Plus: BE3C Assay for Transforming growth factor beta 1 (TGFb1) Biomarker Activity (AID 2283036;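 as to outcome: TGF-b1 protein level measured by ELISA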); details: primary human bronchial epithelial cells; actives raise or lower the signal
Outline: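 In this human primary bronchial epithelial system, an ELISA quantified TGF-b1 one day after dosing. Endpoint changes in either direction were fitted relative to DMSO.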

[8] = read-out: urokinase plasminogen activator (uPA), PLAU (gene 5328); assay: BSK_BE3C_uPA: BioMAP Diversity Plus: BE3C Assay for urokinase plasminogen activator (uPA) Biomarker Activity (AID 2283038); details: primary human bronchial epithelial cells; actives raise or lower the signal;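 as to outcome: uPA protein level quantified by ELISA in cell cultures; uPA read one day after compound addition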
Outline: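 ELISA read-out of uPA in human lung primary bronchial epithelial cultures, 24 h post-dosing. Gain or loss of signal fitted bidirectionally relative to DMSO baseline; cytotoxicity checked in parallel cultures via SRB total protein stain.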

[9] = read-out: Urokinase-type plasminogen activator receptor (uPAR), PLAUR (gene 5329); assay: BSK_BE3C_uPAR: BioMAP Diversity Plus: BE3C Assay for Urokinase-type plasminogen activator receptor (uPAR) Biomarker Activity (AID 2283039); details: primary human bronchial epithelial cells; actives raise or lower the signal;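 as to outcome: uPAR protein level measured by ELISA on the cells; cells exposed to compound for one day before measurement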
Outline: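 A uPAR ELISA serves as the readout, taken 24 h after treating primary human bronchial epithelial cells. Responses in either direction are fitted against DMSO, which defines baseline activity.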

[10] = read-out: Plasminogen activator inhibitor-1 (PAI1), SERPINE1 (gene 5054); assay: BSK_BE3C_PAI1: BioMAP Diversity Plus: BE3C Assay for Plasminogen activator inhibitor-1 (PAI1) Biomarker Activity (AID 2283037); details: primary human bronchial epithelial cells; actives raise or lower the signal
Outline: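 PAI-1 biomarker levels in treated human bronchial epithelial cells are determined by ELISA at 24 h. Both increases and decreases relative to DMSO are fitted.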

With CC(C)=CC1C(C(=O)OCc2coc(Cc3ccccc3)c2)C1(C)C (stereo not given) the outcome [1] was “inactive”, the outcome [2] was “inactive” and the outcome [3] was “inactive”. For the same compound, the AC50 [4] was 4.5 µM (active), the outcome [5] was “inactive” and the outcome [6] was “inactive”. For the same compound, the outcome [7] was “inactive”, the outcome [8] was “inactive” and the outcome [9] was “inactive”.

In the case of O=C1C2CC=CCC2C(=O)N1SC(Cl)(Cl)Cl (stereo not given), the outcome [1] is reported as “inactive”, the outcome [2] is reported as “inactive” and the AC50 [3] is reported as 12.3 µM (active). For the same compound, the outcome [4] was “inactive”, the AC50 [5] was 11.9 µM (active) and the AC50 [6] was 13.5 µM (active). For the same compound, the AC50 [7] was 12.7 µM (active), the AC50 [8] was 11.5 µM (active) and the outcome [9] was “inactive”.

For O=C(O)c1c(Cl)ccc2cc(Cl)cnc12, the outcome [1] was “inactive”, the outcome [3] was “inactive” and the outcome [4] was “inactive”. The outcome [5] was “inactive”, the outcome [6] was “inactive” and the outcome [7] was “inactive”. For the same compound, the outcome [10] was “inactive”, the outcome [8] was “inactive” and the outcome [9] was “inactive”.

With COc1cc(OC)nc(NC(=O)NS(=O)(=O)c2ncccc2OCC(F)(F)F)n1 the outcome [1] was “inactive”, the outcome [2] was “inactive” and the outcome [3] was “inactive”. For the same compound, the outcome [4] was “inactive”, the outcome [5] was “inactive” and the outcome [6] was “inactive”. For the same compound, the outcome [7] was “inactive”, the outcome [8] was “inactive” and the outcome [9] was “inactive”.

For Cc1nc(N(C)C)nc(OC(=O)N(C)C)c1C, the outcome [1] was “inactive”, the outcome [2] was “inactive” and the outcome [3] was “inactive”. The outcome [4] was “inactive”, the outcome [5] was “inactive” and the outcome [6] was “inactive”. The outcome [7] was “inactive”, the outcome [8] was “inactive” and the outcome [9] was “inactive”.

In the case of CC(C)N1C(=O)N(c2ccccc2)CSC1=NC(C)(C)C, the AC50 [1] is reported as 31.7 µM (active), the outcome [2] is reported as “inactive” and the AC50 [3] is reported as 28.9 µM (active). For the same compound, the AC50 [4] was 29.8 µM (active), the AC50 [5] was 30.4 µM (active) and the outcome [6] was “inactive”. The outcome [7] was “inactive”, the outcome [8] was “inactive” and the AC50 [9] was 33.7 µM (active).

For CCCCC(O)(Cn1cncn1)c1ccc(Cl)cc1Cl (stereo not given), the outcome [1] was “inactive”, the outcome [2] was “inactive” and the AC50 [3] was 16 µM (active). The outcome [4] was “inactive”, the AC50 [5] was 26.8 µM (active) and the outcome [6] was “inactive”. For the same compound, the outcome [7] was “inactive”, the outcome [8] was “inactive” and the outcome [9] was “inactive”.

In the case of CC(C)(C)C(=O)C(Oc1ccc(Cl)cc1)n1cncn1 (stereo not given), the outcome [1] is reported as “inactive”, the outcome [2] is reported as “inactive” and the outcome [3] is reported as “inactive”. The outcome [4] was “inactive”, the outcome [5] was “inactive” and the outcome [6] was “inactive”. The outcome [7] was “inactive”, the outcome [8] was “inactive” and the outcome [9] was “inactive”.

In the case of OC(c1ccc(Cl)cc1)(c1ccc(Cl)cc1)C(Cl)(Cl)Cl, the AC50 [1] is reported as 31.4 µM (active), the AC50 [3] is reported as 11.5 µM (active) and the AC50 [4] is reported as 28.3 µM (active). The AC50 [5] was 12.2 µM (active), the AC50 [6] was 14.5 µM (active) and the AC50 [7] was 31.2 µM (active). The AC50 [10] was 13.9 µM (active), the outcome [8] was “inactive” and the outcome [9] was “inactive”.

For CC1(C)C(C=C(Cl)Cl)C1C(=O)OC(C#N)c1cccc(Oc2ccccc2)c1 (stereo not given), the outcome [1] was “inactive”, the outcome [2] was “inactive” and the outcome [3] was “inactive”. The outcome [4] was “inactive”, the outcome [5] was “inactive” and the outcome [6] was “inactive”. The outcome [7] was “inactive”, the outcome [8] was “inactive” and the outcome [9] was “inactive”.

With CC(C)C1(C)N=C(c2ncccc2C(=O)O)NC1=O (stereo not given) the outcome [1] was “inactive”, the outcome [2] was “inactive” and the outcome [3] was “inactive”. For the same compound, the outcome [4] was “inactive”, the outcome [5] was “inactive” and the outcome [6] was “inactive”. For the same compound, the outcome [7] was “inactive”, the outcome [8] was “inactive” and the outcome [9] was “inactive”.

With COCC(=O)N(c1c(C)cccc1C)C(C)C(=O)OC (stereo not given) the outcome [1] was “inactive”, the outcome [2] was “inactive” and the outcome [3] was “inactive”. For the same compound, the outcome [4] was “inactive”, the outcome [5] was “inactive” and the outcome [6] was “inactive”. For the same compound, the outcome [7] was “inactive”, the outcome [8] was “inactive” and the outcome [9] was “inactive”.

For CN=C=S, the outcome [1] was “inactive”, the outcome [2] was “inactive” and the outcome [3] was “inactive”. For the same compound, the outcome [4] was “inactive”, the outcome [5] was “inactive” and the outcome [6] was “inactive”. The outcome [7] was “inactive”, the outcome [10] was “inactive” and the outcome [8] was “inactive”. The outcome [9] was “inactive”.

With CCOP(=S)(OCC)Oc1nc(Cl)n(C(C)C)n1 the outcome [1] was “inactive”, the outcome [2] was “inactive” and the outcome [3] was “inactive”. For the same compound, the outcome [4] was “inactive”, the outcome [5] was “inactive” and the outcome [6] was “inactive”. The outcome [7] was “inactive”, the outcome [8] was “inactive” and the outcome [9] was “inactive”.

In the case of CC(C)NC(=O)N1CC(=O)N(c2cc(Cl)cc(Cl)c2)C1=O, the AC50 [1] is reported as 23.1 µM (active), the outcome [2] is reported as “inactive” and the outcome [3] is reported as “inactive”. The outcome [4] was “inactive”, the outcome [5] was “inactive” and the outcome [6] was “inactive”. For the same compound, the outcome [7] was “inactive”, the outcome [8] was “inactive” and the outcome [9] was “inactive”.

For CCOC(=O)C(C)OC(=O)c1cc(Oc2ccc(C(F)(F)F)cc2Cl)ccc1[N+](=O)[O-] (stereo not given), the AC50 [1] was 10 µM (active), the outcome [2] was “inactive” and the AC50 [3] was 29.7 µM (active). For the same compound, the outcome [4] was “inactive”, the outcome [5] was “inactive” and the outcome [6] was “inactive”. For the same compound, the outcome [7] was “inactive”, the outcome [8] was “inactive” and the outcome [9] was “inactive”.

With Nc1c(Cl)c(F)nc(OCC(=O)O)c1Cl the outcome [1] was “inactive”, the outcome [2] was “inactive” and the outcome [3] was “inactive”. The outcome [4] was “inactive”, the outcome [5] was “inactive” and the outcome [6] was “inactive”. For the same compound, the outcome [7] was “inactive”, the outcome [10] was “inactive” and the outcome [8] was “inactive”. For the same compound, the outcome [9] was “inactive”.
